Experimental data as given in PubChem BioAssay.
Where “and” joins values, the source holds several entries; their conditions need not be identical. Identical values can stand only once. Calls of active or inactive are those of the source. Unless noted, no stated cut-off is given here; in the data, active means parasite load remaining mostly below about 12% (no sharp cut-off); inactive means mostly above about 10%. Numbered stars: 1 amine (or outer) side, 2 acyl side, 3 side chain; on linkers, the order of the positions; unused ones are H or OH. Bridge positions count the residues as written; N and C are the ends. Square brackets hold non-standard residues; d marks the D form. Side chains are listed from the residue outwards. Peptide text beside a SMILES is read from it. * marks the point of attachment. ξ: configuration not given here. ΔAla(E,3-NHCONH2) = NC(=O)N/C=C(/N)C(=O)O; X1 = NC1=NCCC(C(N[*:1])C(=O)[*:2])N1; X2 = CCC(C)C(N)C1=NC(C(=O)*)CS1; ξβ3hOrn = NCCCC(N)CC(=O)*; Orn = NCCC[CH](N)C(=O)O; Dap = NC[CH](N)C(=O)O

Key:
[1] = liver-stage malaria parasite growth inhibition, primary screen, cell-based, HepG2, luciferase luminescence, HepG2 viability (AID 624349);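 further: 100% = mean of DMSO negative control wells on the same plate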; details: P. berghei liver stage in HepG2, luciferase luminescence, concentration not given here; parasite load remaining: stronger effect = lower value; viability: measured here: HepG2 viability without parasites
[2] = differential killing of epithelial or mesenchymal cells, primary screen, imaging, PC-3E GFP, TEM4-18 mCherry, co-culture (AID 1345086;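 active means compounds killing one labelled cell type while sparing the other, by normalised counts and ratio limits, not self-fluorescent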;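 on all read-outs here: cells exposed to compound for 72 h before imaging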;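 on red/green cell ratio (normalised): normalised mesenchymal count divided by normalised epithelial count so high means epithelial killing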); details: imaging cell counts, at 1 µM; for red/green cell ratio (normalised): actives lie on both sides, counts scaled to control wells, 1 = unselective
[3] = sensitizers of A549 cells to miR-34 induction, primary screen, imaging, A549 dox-inducible miR-34, nuclei and caspase counts (AID 1347080;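 active means compounds whose cell count with miR-34 switched on is under 0.7 times the count with it off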); details: A549 miR-34 inducible, Hoechst nuclei count, 48 h
[4] = hESC survival regulators, cell-based (AID 493140; call rule not given here;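 further: cells exposed to compounds for four days before counting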); details: human embryonic stem cell survival screen; stronger effect = higher value
[5] = measured here: epithelial PC-3E GFP cell survival
[6] = measured here: mesenchymal TEM4-18 mCherry cell survival
[7] = stronger effect = lower value, cell number ratio, induced over uninduced
[8] = measured here: relative caspase fold change +Dox/-Dox
[9] = measured here: total cells with miR-34 induction, stronger effect = lower value
[10] = measured here: total cells without miR-34 induction

Row | SMILES | parasite load remaining [1] | viability [1] | red/green cell ratio (normalised) [2] | normalised cell number [2, 5] | normalised cell number [2, 6] | fold change [3, 7] | fold change [3, 8] | cell count [3, 9] | cell count [3, 10] | survival [4]
1 | COc1cc([C@@H]2c3cc4c(cc3C(OC3O[C@@H]5COC(C)O[C@H]5[C@H](O)[C@H]3O)C3COC(=O)[C@@H]32)OCO4)cc(OC)c1O (some centres not stated) | 116% (inactive) and 63.3% (inactive) | 71.1% and 87.6% | 0.85 (inactive) | 0.36 | 0.31 | 0.832 (inactive) | 1.86 | 3220 | 3870 | 
2 | CC(CCC(=O)O)[C@H]1CCC2C3C(=O)C[C@@H]4CC(=O)CC[C@]4(C)C3CC(=O)[C@@]21C (some centres not stated) | 50.2% (inactive) | 81.3% | 1.13 (inactive) | 0.93 | 1.05 | 0.923 (inactive) | 1.77 | 11900 | 12900 | 
3 | CC(C)CC1NC(=O)C(CCCN)NC(=O)C(C(C)C)NC(=O)C2CCCN2C(=O)C(Cc2ccccc2)NC(=O)C(CC(C)C)NC(=O)C(CCCN)NC(=O)C(C(C)C)NC(=O)C2CCCN2C(=O)C(Cc2ccccc2)NC1=O (configuration not stated) (cyclo(FPV[Orn]LFPV[Orn]L); configuration not given here) | -0.175% (inactive) | 12.4% | 0.94 (inactive) | 0.39 | 0.37 | 0.889 (inactive) | 1.03 | 2080 | 2340 | 
4 | O=C1[C@H](CCC(O)c2ccc(F)cc2)[C@@H](c2ccc(O)cc2)N1c1ccc(F)cc1 (some centres not stated) | 127% (inactive) and 58.1% (inactive) | 82.3% and 90.7% | 1.19 (inactive) | 0.87 | 1.03 | 0.905 (inactive) | 1.79 | 11700 | 12900 | 
5 | CC(=O)OCC(=O)[C@@]1(O)CCC2C3CCC4=CC(=O)CC[C@]4(C)[C@@]3(F)[C@@H](O)C[C@@]21C (some centres not stated) | 127% (inactive) and 70.7% (inactive) | 75.9% and 93.9% | 1.57 (inactive) | 0.85 | 1.34 | 0.879 (inactive) | 1.47 | 6890 | 7830 | 
6 | CCCCCCCCCCCCCCCC(=O)O[C@@H]1[C@@H](O)[C@@H](O)C([C@H](NC(=O)[C@@H]2C[C@@H](CCC)CN2C)[C@H](C)Cl)O[C@@H]1SC (some centres not stated) | 57.3% (inactive) | 113% | 0.93 (inactive) | 1.03 | 0.95 | 0.819 (inactive) | 4.42 | 10800 | 13200 | 
7 | C#C[C@]1(OC(C)=O)CCC2C3CCC4=C/C(=N/O)CCC4C3CC[C@@]21CC (some centres not stated) | 66.7% (inactive) | 100% | 0.75 (inactive) | 1.02 | 0.76 | 0.914 (inactive) | 2.93 | 11600 | 12700 | 
8 | CC(=O)c1cc2ccccc2oc1=O | 80.8% (inactive) | 96.7% | 0.84 (inactive) | 1.16 | 0.98 | 0.915 (inactive) | 1.42 | 8970 | 9810 | 6.92 (inactive)
9 | C[C@]12C=CC(=O)C=C1CCC1C2[C@@H](O)C[C@@]2(C)C1CC[C@]2(O)C(=O)COC(=O)CCC(=O)O (some centres not stated) | 61.5% (inactive) | 98% | 0.99 (inactive) | 1.15 | 1.14 | 0.822 (inactive) | 2.28 | 7880 | 9580 | 
10 | CC(=O)Nc1ccc(S(=O)(=O)Nc2onc(C)c2C)cc1 | 53.8% (inactive) | 98% | 0.94 (inactive) | 1 | 0.93 | 0.897 (inactive) | 5 | 11800 | 13200 | 
11 | CCC(C)C(N)C1=NC(C(=O)NC(CC(C)C)C(=O)NC(CCC(=O)O)C(=O)NC(C(=O)NCCCCC2NC(=O)C(CC(N)=O)NC(=O)C(CC(=O)O)NC(=O)C(Cc3cnc[nH]3)NC(=O)C(Cc3ccccc3)NC(=O)C(C(C)CC)NC(=O)C(CCCN)NC2=O)C(C)CC)CS1 (stereo not drawn) (cyclo(DNK([Ile-Glu-Leu-X2])[Orn]IFH); configuration not given here) | 93.7% (inactive) and 69.5% (inactive) | 71.2% and 97.2% | 0.87 (inactive) | 1.23 | 1.06 | 0.838 (inactive) | 0.994 | 10300 | 12300 | 
12 | CC(C)(O/N=C(\C(=O)N[C@@H]1C(=O)N2C(C(=O)[O-])=C(C[n+]3ccccc3)CSC12)c1csc(N)n1)C(=O)O (some centres not stated) | 57.9% (inactive) | 101% | 0.74 (inactive) | 1.28 | 0.94 | 0.922 (inactive) | 3.92 | 12200 | 13200 | 
13 | CCCCCCCCCCC[C@@H](C[C@H]1OC(=O)[C@H]1CCCCCC)OC(=O)[C@@H](CC(C)C)NC=O | 118% (inactive) and 62.8% (inactive) | 86.3% and 114% | 1.11 (inactive) | 0.96 | 1.07 | 0.887 (inactive) | 2 | 11500 | 13000 | 
14 | CNCC[C@@H](Oc1ccccc1)c1ccccc1 | 48% (inactive) | 116% | 1.13 (inactive) | 1.27 | 1.44 | 0.971 (inactive) | 1.23 | 10900 | 11200 | 
15 | O=C(N[C@@H](CO)[C@H](O)c1ccc([N+](=O)[O-])cc1)C(Cl)Cl | 85.6% (inactive) and 68.5% (inactive) | 77.9% and 95.2% | 0.9 (inactive) | 1.15 | 1.04 | 1 (inactive) | 1.84 | 11600 | 11600 | 
16 | C[C@H]1O[C@@H](O[C@H]2[C@@H](O)C[C@H](O[C@H]3[C@@H](O)C[C@H](O[C@H]4CC[C@]5(C)C6CC[C@]7(C)[C@@H](C8=CC(=O)OC8)CC[C@]7(O)C6CC[C@@H]5C4)O[C@@H]3C)O[C@@H]2C)C[C@H](O)[C@@H]1O (some centres not stated) | 0.925% (inactive) and 0.995% (inactive) | 37.2% and 52.3% | 0.46 (inactive) | 0.15 | 0.07 | 0.424 (active) | 1.53 | 190 | 450 | 
17 | CC(=O)O[C@]1(C(C)=O)CCC2C3C=C(C)C4=CC(=O)CCC4(C)C3CCC21C (some centres not stated) | 94.3% (inactive) and 19.1% (inactive) | 74.8% and 83.8% | 0.94 (inactive) | 1.18 | 1.11 | 0.897 (inactive) | 2.81 | 9250 | 10300 | 
18 | C=C1CC[C@H](O)C/C1=C/C=C1\CCCC2(C)C1CCC2C(C)CCCC(C)C (some centres not stated) | 36.2% (inactive) | 104% | 1.03 (inactive) | 1.11 | 1.14 | 0.909 (inactive) | 2.89 | 11700 | 12900 | 
19 | NCCCC(N)CC(=O)NCC1NC(=O)C(CO)NC(=O)C(N)CNC(=O)C(C2CCN=C(N)N2)NC(=O)/C(=C\NC(N)=O)NC1=O (stereo not drawn) (H-[Dap]S[Dap](ξβ3hOrn)[ΔAla(E,3-NHCONH2)][X1]; lactam 1-C; configuration not given here) | 84% (inactive) and 54.2% (inactive) | 74.9% and 94.9% | 0.98 (inactive) | 1.11 | 1.09 | 0.856 (inactive) | 1.07 | 11300 | 13200 | 
20 | NC[C@H]1O[C@H](OC2[C@@H](N)C[C@@H](N)[C@H](O[C@H]3O[C@H](CO)[C@@H](O)[C@H](N)[C@H]3O)[C@H]2O)[C@H](O)[C@@H](O)[C@@H]1O (some centres not stated) | 92.2% (inactive) and 70.3% (inactive) | 72.7% and 101% | 1.25 (inactive) | 0.64 | 0.8 | 0.877 (inactive) | 2 | 11500 | 13200 | 
21 | CC[C@@H]1OC(=O)C[C@@H](O)[C@H](C)[C@@H](O[C@@H]2O[C@H](C)[C@@H](O)[C@H](N(C)C)[C@H]2O)[C@@H](CCN2C[C@H](C)C[C@H](C)C2)C[C@@H](C)C(=O)/C=C/C(C)=C\[C@@H]1CO[C@@H]1O[C@H](C)[C@@H](O)[C@@H](OC)[C@H]1OC | 64.4% (inactive) | 108% | 0.98 (inactive) | 1.1 | 1.07 | 0.885 (inactive) | 3.65 | 12100 | 13600 | 
22 | O=C(O)C1=C(CSc2nnnn2CS(=O)(=O)O)CS[C@@H]2C(NC(=O)[C@H](O)c3ccccc3)C(=O)N12 (some centres not stated) | 57.8% (inactive) | 103% | 0.95 (inactive) | 1.08 | 1.03 | 0.834 (inactive) | 4.26 | 10700 | 12900 | 
23 | C[C@H]1CC2C([C@@H](O)C[C@@]3(C)C2CC[C@]3(O)C(=O)COC(=O)CCC(=O)O)[C@@]2(C)C=CC(=O)C=C12 (some centres not stated) | 83.5% (inactive) | 148% | 0.8 (inactive) | 1.3 | 1.04 | 0.962 (inactive) | 2.48 | 7610 | 7910 | 
24 | CCN[C@@H]1C[C@H](N)[C@@H](O[C@H]2OC(CN)=CC[C@H]2N)[C@H](O)[C@H]1OC1OC[C@](C)(O)[C@H](NC)[C@H]1O (some centres not stated) | 81% (inactive) | 99.2% | 0.96 (inactive) | 1.05 | 1 | 0.763 (inactive) | 6.26 | 8580 | 11200 | 
